Data on 24 molecules can be found in PubChem BioAssay (NCATS).

Each structure is given as a SMILES string. Inconclusive results are not listed. Values without a mark were called inactive. Calls of active or inactive are those of the source. The call rests on the fitted dose curve; in most records, active means well fitted curve in the direction sought with a large enough effect; inconclusive means small, poorly fitted or top-dose-only effect, or another doubt; inactive means no such curve, though single readings can be large; an effect the other way counts as inactive or inconclusive.

Experiment [1] addresses Cellular tumor antigen p53 (Homo sapiens) (UniProt P04637). Nature of the experiment: Primary qHTS for small molecule compounds that upregulate eGFP-tagged delta133p53alpha (in N-terminal) cells. (AID 2060322). Further: nearly all actives have a fitted effect of over 75% in size. Further: potency means the concentration at half of the fitted maximal effect.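 On activation: series mostly up to about 56 µM; 0% = DMSO vehicle and 100% = reference activator.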 The note with it: NCI-H358 eGFP-delta133p53alpha fluorescence, 24 h; activation: hits give high values. An outline of the steps: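 NCI-H358 cells pre-induced 24 h with 10 ng/ml doxycycline to express N-terminal eGFP-delta133p53alpha, then dosed 24 h at 37C without doxycycline; fixed, Hoechst-stained, GFP intensity by laser scanning cytometry, normalized to DMSO (0%) and 57.5 uM 5-azacytidine (100%).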

Experiment [2] addresses Aldehyde dehydrogenase, mitochondrial (Homo sapiens) (UniProt P05091). Nature of the experiment: qHTS for Inhibitors of the Aldehyde Dehydrogenase Family (ALDH2) Primary screen (AID 2061308).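 Further: plate controls were vehicle for no effect and reference inhibitor for full effect; nearly all actives have a fitted effect of over 55% in size.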
In experiment [3] the target is Retinaldehyde dehydrogenase 3 (Homo sapiens) (UniProt P47895). Kind of experiment: qHTS for Inhibitors of the Aldehyde Dehydrogenase Family (ALDH1A3) Primary screen (AID 2061315).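 Further: plate controls were DMSO vehicle for no effect and reference inhibitor for full effect.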

Sequence of Cellular tumor antigen p53 (Homo sapiens) (P04637 whole entry, looked up): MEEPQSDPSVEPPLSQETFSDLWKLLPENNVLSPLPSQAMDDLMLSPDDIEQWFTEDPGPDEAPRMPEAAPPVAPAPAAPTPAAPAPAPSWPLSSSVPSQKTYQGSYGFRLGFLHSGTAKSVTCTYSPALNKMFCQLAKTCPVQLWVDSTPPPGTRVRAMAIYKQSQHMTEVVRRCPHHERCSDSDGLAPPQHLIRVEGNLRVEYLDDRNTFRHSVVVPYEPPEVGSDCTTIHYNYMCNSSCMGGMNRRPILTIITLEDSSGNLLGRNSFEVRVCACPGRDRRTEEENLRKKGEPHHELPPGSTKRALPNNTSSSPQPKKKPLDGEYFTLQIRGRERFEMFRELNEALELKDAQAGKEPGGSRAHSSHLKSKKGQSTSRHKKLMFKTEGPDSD

With `Nc1c(Br)cc(Br)cc1CNC1CCC(O)CC1` (configuration not stated), in experiment [1], the activation is 29.7%. The Potency entry in experiment [2] and in experiment [3] was “inactive” throughout.
With `C[C@@H]1O[C@@H](O[C@H]2[C@H](OC(=O)C34CCC5(C)C(=CCC6C7(C)CC(O)C(O[C@@H]8O[C@H](C(=O)O)[C@@H](O)[C@H](O)[C@H]8O)C(C)(C(=O)O)C7CCC65C)C3CC(C)(C)CC4O)O[C@H](C)[C@@H](O)[C@@H]2O)[C@H](O)[C@@H](O[C@@H]2OC[C@](O)(CO)[C@H]2O[C@@H]2O[C@H](CO)[C@@H](O)[C@H](O)[C@H]2O)[C@H]1O` (some centres not stated), the activation in experiment [1] was 8.4%. For the same molecule, the activity change, negative = inhibition in experiment [2] was 0.837% [at 11.2 µM]; in experiment [3], 5.31% [at 11.2 µM].
Take `N#Cc1cc(-c2ccnc(Nc3ccc(N4CCOCC4)cc3)n2)ccc1OC1CCOCC1`: in experiment [1], the activation was -18.8%. The Potency result in experiment [2] and in experiment [3] was “inactive” each time.
In the case of `C=C(C(=O)O)[C@@H]1CC[C@@]2(C)CC[C@@H](O)C(=C)C2C1` (some centres not stated), the activation in experiment [1] was 22.9%. Also, the Potency result in experiment [2] and in experiment [3] was “inactive” in each case.
Take `CC1(C=O)CCCC2(C)C1CCC13CC(CO)C(CCC12)C3` (configuration not stated): the activation in experiment [1] was -9.92%. Moreover, the Potency entry in experiment [2] and in experiment [3] was “inactive” each time.
In the case of `COc1cc(O)c(C(=O)CCc2ccc(O)cc2)c(O[C@@H]2O[C@H](CO)[C@@H](O)[C@H](O)[C@H]2O)c1`, in experiment [1], the Potency was 7.38 µM (active). In addition, the Potency entry in experiment [2] and in experiment [3] was “inactive” each time.
With `C=C[C@H]1[C@H](O[C@@H]2O[C@H](CO)[C@@H](O)[C@H](O)[C@H]2O)OC=C(C(=O)OC)[C@H]1C/C=C(/C=O)[C@@H]1C(C(=O)OC)=CO[C@@H](O[C@@H]2O[C@H](CO)[C@@H](O)[C@H](O)[C@H]2O)[C@@H]1C=C`, the activation in experiment [1] is -22.1%. Moreover, the Potency result in experiment [2] and in experiment [3] was “inactive” in each case.
Take `O=C(O)c1ccc(NC(=O)[C@H](CC2CCCC2)n2cnc(C(F)(F)F)c2)nc1`: in experiment [1], the activation was -23.2%. Further, the Potency entry in experiment [2] and in experiment [3] was “inactive” each time.
Regarding `CC(=O)/C=C/[C@H]1[C@](C)(O)[C@@H](O)[C@H](OC(C)=O)C2C(C)(C)CCC[C@@]21C` (some centres not stated), in experiment [1], the activation is -2.68%. Besides, the Potency result in experiment [2] and in experiment [3] was “inactive” throughout.
On to `COc1ccc2c(NC(=O)Nc3cccc(C(F)(F)F)n3)ccnc2c1`, for which the activation in experiment [1] is 16.1%. Also, the Potency entry in experiment [2] and in experiment [3] was “inactive” each time.
As to `CC(=O)O[C@H]1CC[C@H](C)[C@@]2(C)[C@H](OC(C)=O)c3c(C)coc3C(=O)[C@H]12`, the activation in experiment [1] is -3.82%. The Potency result in experiment [2] and in experiment [3] was “inactive” throughout.
With `C[C@]1(OC(=O)/C=C/c2ccc(O)cc2)C[C@@H](O)[C@]2(O)C=CO[C@@H](O[C@@H]3O[C@H](CO)[C@@H](O)[C@H](O)[C@H]3O)C12` (some centres not stated), the activation in experiment [1] is 3.57%. The Potency result in experiment [2] and in experiment [3] was “inactive” throughout.
As to `C/C(=C\C(=O)C(C)C1CCC2C3=C(CCC21C)C1(C)CCC(=O)C(C)(C)C1(O)CC3)C(C)(C)O` (configuration not stated), in experiment [1], the activation is -16.8%. Further, the Potency result in experiment [2] and in experiment [3] was “inactive” each time.
Regarding `Nc1ncnc2c1ncn2CCNCCCCCO`, in experiment [1], the activation was -0.333%. The Potency entry in experiment [2] and in experiment [3] was “inactive” in each case.
Regarding `C1=Cc2ccccc2C(=C2CCN(CCCCc3nn[nH]n3)CC2)c2ccccc21`, the activation in experiment [1] is -3%. Moreover, the Potency entry in experiment [2] and in experiment [3] was “inactive” each time.
On to `CC(C)(C)CCN1C[C@@H]2C(CNC(=O)c3cc(Cl)cc(Cl)c3)[C@@H]2C1` (some centres not stated), for which the activation in experiment [1] was 26.3%. Also, the Potency entry in experiment [2] and in experiment [3] was “inactive” throughout.
Consider `CC1=CCC2C(C)(C)CCC[C@]2(C)[C@@]12CC[C@](C)(CC(=O)O)O2` (some centres not stated), for which the activation in experiment [1] is 27.5%. The Potency result in experiment [2] and in experiment [3] was “inactive” throughout.
With `C=C(C(=O)O)C1CCC2(C)CCCC(C)(O)C2C1` (configuration not stated), the activation in experiment [1] is -5.36%. The Potency entry in experiment [2] and in experiment [3] was “inactive” each time.
In the case of `CC1(CCOC2OC(CO)C(O)C(O)C2O)CCC23OC2(C1)C(O)CC1C(C)(C(=O)O)CCCC13C` (configuration not stated), the activation in experiment [1] was -13.7%. Besides, the Potency entry in experiment [2] and in experiment [3] was “inactive” each time.
As for `C[C@@H]1CC[C@@]2(OC1)O[C@H]1C[C@H]3[C@@H]4CC=C5C[C@@H](O)CC[C@]5(C)[C@H]4CC[C@]3(C)[C@H]1[C@@H]2C`, in experiment [1], the activation was -4.46%. Also, the Potency entry in experiment [2] and in experiment [3] was “inactive” throughout.
With `Fc1cccc(CN(C2=NCCN2)c2c(Cl)cccc2Cl)c1`, the activation in experiment [1] is -15%. In addition, the Potency result in experiment [2] and in experiment [3] was “inactive” in each case.
For `C[C@@H]1C[C@@H](O)[C@@]23CO[C@]2(CO)CCC[C@@H]3[C@@]12C[C@@H](c1ccoc1)OC2=O`, the activation in experiment [1] was 24.4%. Further, the Potency entry in experiment [2] and in experiment [3] was “inactive” each time.
For the molecule `CC(=O)O[C@@H]1C[C@]2(C)[C@@]3(CCC4[C@@]5(C)CC[C@H](O[C@@H]6O[C@H](C(=O)O)[C@@H](O)[C@H](OC7OC(CO)C(O)C(O)[C@H]7O[C@@H]7O[C@@H](C)[C@H](O)[C@@H](O)[C@H]7O[C@@H]7OC[C@](O)(CO)[C@H]7O)[C@H]6OC6OC(CO)C(O)C(O)C6O)C(C)(C)C5CC[C@]42C)OC[C@@]12CCC(C)(C)CC23` (some centres not stated), in experiment [1], the activation was -16%. Besides, the values for the activity change, negative = inhibition in experiment [2] and in experiment [3] were 9.13% [at 11.2 µM] and 6.07% [at 11.2 µM], respectively.
With `CC(C)C1NC(=O)C(CC2(O)c3ccccc3N3C(=O)C(Cc4ccccc4)NC32)NC1=O` (configuration not stated), the activation in experiment [1] was -9.82%. The Potency entry in experiment [2] and in experiment [3] was “inactive” each time.
